Assay results: the supplement of paper PMC10338343
± gives the standard deviation. Whole data set: some 8,200 sequences, median “pre-steady-state target cleavage rate” near 0.024, cut for the highest 2% near 1.3. The sample holds the highest values, similar sequences and a random draw of the others, so the mix is not that of the screen.

System: MIWI (PIWIL1) piRISC loaded with L1MC piRNA (30 nt)
Test: pre-steady-state target cleavage rate (min^-1); MIWI and MILI are mouse PIWI proteins and EfPiwi is from a freshwater sponge; tags in brackets are library labels; higher = faster piRNA-guided slicing of the target
Details: guide: L1MC piRNA 5'p-UAACUAAAUACUAUGCAAGCUGUAGGUCCU
How it was run: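 With or without 500 nM GTSF1 partner protein, 1 nM active affinity-purified piRISC carrying one synthetic guide was mixed with 0.1 nM transcribed, DNA-blocked target RNA library in HEPES–potassium acetate buffer at 33 °C for 0–8 or 0–960 min. Uncleaved targets were sequenced and normalised to depth and to weakly complementary targets, three trials were pooled, and k3 was capped at 0.0001 min^-1. The pre-steady-state cleavage rate came from a burst-and-steady-state fit.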

[1] = auxiliary factor: 500 nM mouse GTSF1
[2] = auxiliary factor: none (no GTSF1)

Sequence | pre-steady-state target cleavage rate [1] | pre-steady-state target cleavage rate [2]
UGGACCUACAGCAUGGAUAGUAUUUAGUUA | 1.47 ± 0.1 | 0.0301 ± 0.0054
UCCACCUUCAGGUUGCAUAGUAUUUAGUUA | 0.817 ± 0.1 | 0.0279 ± 0.0047
UGGACCUUCAGCUUGCAUAGUAUUUAGUUA | 1.45 ± 0.067 | 0.069 ± 0.011
UCCUGCUACAGCUUGCAUAGUUAUUUAGUUA | 0.073 ± 0.013 | 0.00386 ± 0.0025
UGGACCUAGUCCUUGCAUAGUAUUUACAAA | 0.0221 ± 0.0084 | –
UCGACCUACAGCUUGCAUAGUAGUUUAGUUA | 0.574 ± 0.031 | 0.0134 ± 0.0039
UCGCCUACAGCUUGCAUAGUAUUUAGUUA | 1.5 ± 0.066 | 0.0743 ± 0.014
AGGAGCUACAGCUUGGAUAGUAUUUAGUUA | 1.17 ± 0.081 | 0.0558 ± 0.0094
UGGACCAUACAGCUUGCAUAGUAUUUAGUUA | 1.3 ± 0.066 | 0.0868 ± 0.013
AGGACCUUCAGCUUGCAUAGUAUUUUCAAA | 0.311 ± 0.038 | 0.00593 ± 0.0032
UCCACCUCCAGCUUGCAUAGUAUUUAGUUA | 0.89 ± 0.033 | 0.0442 ± 0.0078
UCCUGGAACACCUUGCUUAGUAUUUAGUUA | 0.239 ± 0.032 | 0.00546 ± 0.0019
UCCUGGAUGUCCAUGCAUAGUAAUUAGUUA | 0.00537 ± 0.0047 | –
AGGACGUAGAGCUUGCAUAGUAUUUAGUUA | 1.17 ± 0.072 | 0.047 ± 0.0083
UCGACCUACACCUUGGAUAGUAUUUAGUUA | 0.854 ± 0.076 | 0.0364 ± 0.0044
UCCAGCAACAGCUUGCAUAGUAUUUAGUUA | 1.19 ± 0.049 | 0.0797 ± 0.014
UCCUGGUACACCUUGCAUAGUUUUUAGUUA | 0.0764 ± 0.027 | 0.0132 ± 0.0038
UCCACCUUGUGCUUGCAUAGUAUUUACAAA | 0.0809 ± 0.013 | –
UCCUGGAUGUCGUUGCAUAGUAUUUAGUUUA | 0.022 ± 0.0057 | 0.00499 ± 0.003
AAGGACCUACAGCUUGCAUAGUAUUUAGUUA | 1.29 ± 0.071 | 0.0755 ± 0.014
UCCGCCUACAGCUUGCAUAGUAUUUAGUUA | 1.23 ± 0.05 | 0.0714 ± 0.011

Sequence | pre-steady-state target cleavage rate [1] | pre-steady-state target cleavage rate [2]
UGGAGGUACAGCUUGCAUAGUAUUUUCAAA | 0.0674 ± 0.014 | 0.00316 ± 0.0017
UCCUGCUACACCUUGCAUAGUAUUUACAAA | 0.245 ± 0.056 | –
UGGACGUACAGCUUGCAUAGUUUUUAGUUA | 0.35 ± 0.015 | 0.0389 ± 0.0097
ACGACCUACAGCUUGGAUAGUAUUUAGUUA | 1.68 ± 0.067 | 0.0728 ± 0.011
UGGACCAACAGCUUGCAUAGUAUUUAGUUA | 1.35 ± 0.047 | 0.0769 ± 0.013
UCCUGGAACAGCUUGCAUGUAUUUAGUUA | 0.103 ± 0.015 | 0.00591 ± 0.0032
UCCACCUACAGCUUCCAUAGUAUUUACAAA | 0.0165 ± 0.008 | –
AGGACCUACAGCUAGCAUAGUAAUUAGUUA | 0.745 ± 0.06 | 0.0091 ± 0.0021
AGGACCUAACAGCUUGCAUAGUAUUUAGUUA | 1.1 ± 0.059 | 0.0788 ± 0.016
UCGACGUACAGCUUGCUUAGUAUUUAGUUA | 1.63 ± 0.09 | 0.0366 ± 0.0073
AGGACCUACACCUUGCAUAGUAUUAAGUUA | 0.627 ± 0.054 | 0.0334 ± 0.0069
UCGAGCUACAGCUUGGAUAGUAUUUAGUUA | 1.11 ± 0.086 | 0.0477 ± 0.0076
UCGUCCUACAGCUUGGAUAGUAUUUAGUUA | 1.56 ± 0.048 | 0.0586 ± 0.0084
AGGACCUACAGCUUGCAUGAGUAUUUAGUUA | 0.194 ± 0.068 | –
UCCUGGUACAGCUUGCAUAGUGAUUUAGUUA | 0.0476 ± 0.011 | 0.00639 ± 0.0029
UCCUGCUACAGCUUGCAUAGUAUUUAGUUUA | 1.17 ± 0.077 | 0.0574 ± 0.012
UCCUGCUACAGCUUGCAUAGUAUUUUGUAA | 0.274 ± 0.043 | 0.009 ± 0.0031
UCGUGCUACAGCUUGCAUAGUAUUUAGUAA | 0.926 ± 0.053 | 0.0286 ± 0.0054
UCCUGGAACAGCGUUGCAUAGUAUUUAGUUA | 0.939 ± 0.055 | 0.0303 ± 0.0056
AGCACCUUCAGCUUGCAUAGUAUUUAGUUA | 0.711 ± 0.089 | 0.0548 ± 0.014
UGGACCUACAGCAUUGCAUAGUAUUUAGUUA | 1.27 ± 0.11 | 0.0665 ± 0.014

Sequence | pre-steady-state target cleavage rate [1] | pre-steady-state target cleavage rate [2]
AGCACCAACAGCUUGCAUAGUAUUUAGUUA | 1.03 ± 0.058 | 0.0664 ± 0.011
UCCUGGUUGAGCUUGCAUAGUAUUUAGAAA | 0.135 ± 0.024 | 0.00555 ± 0.0033
UCGACCUACAGCUAGGAUAGUAUUUAGUUA | 1.29 ± 0.064 | 0.00874 ± 0.0021
UCCUGGUACAGUUUGCAUAGUAUUUAGUUA | 0.706 ± 0.044 | 0.0392 ± 0.0063
UCCUCGUACAGCUUGCAUAGUAUUUAGAAA | 0.363 ± 0.029 | 0.00538 ± 0.0021
UGGUCCUACAGCUUGCAAAGUAUUUAGUUA | 1.13 ± 0.04 | 0.0413 ± 0.0067
UCCACCUACAGCUUACAUAGUAUUUAGUUA | 0.753 ± 0.034 | 0.0222 ± 0.0039
UCCUCCUACUGCUUGCUUAGUAUUUAGUUA | 1.06 ± 0.04 | 0.03 ± 0.0053
AGGACCUACAGCUUGCAUUCUAUUUAGUAA | 0.262 ± 0.057 | 0.00441 ± 0.0024
UCCUGCUUCAGCUUGCAUAGUAAUUAGUUA | 0.823 ± 0.043 | 0.0173 ± 0.0042
UCCUGCUACAGCUUGCAUAUAUUUAGUUA | 0.408 ± 0.045 | 0.00397 ± 0.0033
AGGACCUACAGCUUGCAUAGUAUUUAAUUA | 0.357 ± 0.033 | 0.0325 ± 0.0055
UCCUGGAUGUCGAACGUAUGAUUUUAGUUA | < 0.0001 | –
UGGUCCUACAGCUUGCAUAGUAUUUAGUUA | 1.16 ± 0.052 | 0.0862 ± 0.015
UCCUCCUACAGCUUGCAUAGUAAAAAGUUA | 0.231 ± 0.023 | –
UGGACCUACAGCUUGUAUAGUAUUUAGUUA | 1.77 ± 0.11 | 0.0563 ± 0.012
AGGACCUACAGCUUGAAUAGUAUUUAGUUA | 1.44 ± 0.059 | 0.0532 ± 0.01
AGGACCUACAGCUGUGCAUAGUAUUUAGUUA | 1.29 ± 0.063 | 0.0583 ± 0.012
AGGACCUACAGCAUGCAUAGUAUUUAGUUA | 1.33 ± 0.06 | 0.073 ± 0.015
